According to PubChem BioAssay (NCI):
About 83,000 compounds went through this panel and 20% of them were active in at least one assay; those are over-represented in the sample as a whole.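 In brief: 96-well plates, 48 h treatment, single concentration, percent growth endpoint.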 The source made the active and inactive calls.

The compounds below were run on MOLT-4 leukemia (assay: NCI-60 one-dose screen, 48 h (100 = growth as untreated, 0 = no growth, -100 = all killed)). Details: 10 µM unless noted.
Procedure: Growth inhibition of the MOLT-4 human tumor cell line is measured as a screen for anti-cancer activity. Cells are grown in 96 well plates and exposed to the test compound for 48 hours. Compounds are tested at a single concentration, which is 10^-5 M for most compounds. The reported endpoint is percent growth (GI% or GIPRCNT), where numbers from 0 - 100% represent growth inhibition, and numbers from -100% - 0 represent cell death. For example, a value of 40 represents 60% growth inhibition. A value of 0 means no net growth occurred over the course of the experiment. A value of -40 indicates 40% of cells at the beginning of the experiment died by the end of the experiment. A value of -100 means all cells are dead at the end of the experiment.
NCI-60 Human Tumor Cell Lines Screen was performed using the standard one-dose NCI protocol, which is described in more detail at https://dtp.cancer.gov/discovery_development/nci-60/default.htm.
Compounds with GIPRCNT values below 10 were considered active. Activity score was based on GIPRCNT using the following formula: […]
Score is 0 for GIPRCNT values of 100 or above, 50 for GIPRCNT values of 0, and 100 for GIPRCNT values of -100.

| SMILES | growth |
| --- | --- |
| COc1ccc(NS(=O)(=O)N2CCCCC2)cc1 | 99.8% (inactive) |
| O=c1ncc(-c2ccc(C(F)(F)F)cc2)c(NC2CCCCCC2)[nH]1 | 77.7% (inactive) |
| Cc1ccc(/C=C(/C#N)n2nnc3ncccc32)cc1 | 11.8% (inactive) |
| COc1cnc2c(c1)C(=O)c1c-2n(CCCN2CCNCC2)c(=O)c2cc(F)ccc12 | -16.2% (active) |
| COc1ccc(C(=O)COc2ccc(/C=C3\Oc4ccc5ccccc5c4C3=O)cc2)cc1 | 50.4% (inactive) |
| Cc1ccc(S(=O)(=O)NCCN2c3nc4ccccc4cc3Sc3cc4ccccc4nc32)cc1 | 108% (inactive) |
| CCOC(=O)c1cnc2c(C)cc(C)cc2c1NCCCN(C)C | 5.24% (active) |
| O=C(CC1Sc2ccccc2NC1=O)NNc1cccc(Cl)c1Cl (stereo not given) | 71.6% (inactive) |
| COc1cc(C(=O)/C=C/c2cccc(Nc3ccnc4cc(Cl)ccc34)c2)cc(OC)c1OC | -6.64% (active) |
| CN(C)c1ccc(-n2nc3ccccc3n2)cc1 | 82.6% (inactive) |
| Nc1ccc2c(c1)Cc1cc(Cl)c(Cl)cc1-2 | 70.2% (inactive) |
| CN(C)c1ncnc2c1ncn2C1CCCCO1 (stereo not given) | 95.1% (inactive) |
| O=C1C=CC(=O)N1c1ccccc1N1C(=O)C=CC1=O | 99.2% (inactive) |
| CC(NC(N)=S)c1ccccc1 (stereo not given) | 98.8% (inactive) |
| COc1ccc(CC(=O)Nc2nn3c(-c4cc(C(F)(F)F)cc(C(F)(F)F)c4)nnc3s2)cc1 | 65.7% (inactive) |
| COC(=O)c1cc2c(/C=C3/NC(=S)NC3=O)coc2n1C | 99.9% (inactive) |
| O=C1C(=O)c2c(nc3ccc(Cl)cn23)-c2ccccc21 | -94.5% (active) |
| COc1ccc2cc(C3=CC(=O)CCC3)ccc2c1 | 92.9% (inactive) |
| COc1cc(-c2nc3sc4c(c3c(=O)[nH]2)CCCCCC4)cc(OC)c1OC | 14.6% (inactive) |
| CSc1nc(N)c2c(n1)N(C)C=NS2(=O)=O | 107% (inactive) |

| SMILES | growth |
| --- | --- |
| C/C(=C\CCc1ccoc1)CC/C=C(\C)CCCN1CCSCC1 | 79.6% (inactive) |
| CCOc1nc(-c2ccco2)n2nc(-c3ccco3)cc2n1 | 114% (inactive) |
| O=C(/C=C/c1ccc([N+](=O)[O-])cc1)c1ccc2c3c(cccc13)CC2 | 62.7% (inactive) |
| O=C(/C=C/c1ccc(C(F)(F)F)cc1)c1ccc(Nc2nc(NCCO)nc(NCCO)n2)cc1 | 34.5% (inactive) |
| c1ccc(COc2ccc(Nc3ncnc4c3cnn4-c3ccccc3)cc2)cc1 | 93.1% (inactive) |
| COc1cc(/C=C/C(=O)C(C(=O)/C=C/c2ccc(OC(=O)CCNC34CC5CC(CC(C5)C3)C4)c(OC)c2)C(=O)CCNC23CC4CC(CC(C4)C2)C3)ccc1OC(=O)CCNC12CC3CC(CC(C3)C1)C2 (stereo not given) | -20.4% (active) |
| NC(=O)c1cc(Cl)ccc1NC(=O)c1ccccc1-c1ccccc1 | 13.3% (inactive) |
| Cc1n(Cc2ccc3ccccc3c2)cc[n+]1Cc1ccc2ccccc2c1 | 11.3% (inactive) |
| CSc1nc(-c2ccc(O)cc2O)c2c(=O)[nH]c(Nc3ccc(S(=O)(=O)Nc4nc(C)cc(C)n4)cc3)nc2n1 | 104% (inactive) |
| Cc1ccc(-c2c3c(N)c4c(nc3nc3c2c(C)nn3-c2ccccc2)CCC4)cc1 | 60.9% (inactive) |
| NS(=O)(=O)c1ccc(-n2ncc3c(N/N=C/c4ccccc4)ncnc32)cc1 | 71.4% (inactive) |
| COC(=O)[C@H](Cc1cn(C)cn1)NC(=O)[C@H](Cc1ccccc1)NC(=O)Nc1cc(C(F)(F)F)cc(C(F)(F)F)c1 | -55% [100 µM] (active) |
| COCCOCCOCCOCCOc1ccc2c(c1)C(=O)c1nc3ncccc3c(=O)n1-2 | -28.7% (active) |
| COc1cc(NC(=O)NCc2ccco2)ccc1-c1ccc(NC(=O)NCc2ccco2)cc1OC | 62.5% (inactive) |
| CC(C)N(Cc1ccccc1)c1c(Cl)ssc1=O | 121% (inactive) |
| CCOC(=O)/C=C1/SC(=Nc2ccc(C#N)cc2)N(Cc2ccco2)C1=O | -6.94% (active) |
| Nc1ccc(Oc2c(F)c(F)c(Oc3ccc(N)cc3)c(F)c2F)cc1 | 79.3% (inactive) |
| CCOC(=O)Nc1ccc2c3c(cccc13)-c1ccccc1-2 | 36% (inactive) |
| COc1cc(NC(C)CCCN)c2nc(C)ccc2c1Oc1ccc(F)cc1 (stereo not given) | 63.1% (inactive) |
| COC(=O)c1cc2oc(/C=N\NC(=O)c3cc4oc(C)c(C)c4[nH]3)cc2[nH]1 | 82.1% (inactive) |
